Measurements as given in PubChem BioAssay (NCATS).
Activity calls are given as the source filed them. The call rests on the fitted dose curve.

Assay: qHTS drug screen for cell cycle checkpoint inhibitors in PARPi-resistant BRCA-mutant ovarian cancer cell lines. (AID 1963452)
Conditions: PEO1/OlaR viability, CellTiter-Glo luminescence, 96 h; for Z-AUC: stronger effect = lower value
Method in brief: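 PEO1, PEO4 and PEO1/OlaR ovarian cancer cells, 600 per well, exposed 96 h at 37C to a dilution series. Viability read by CellTiter-Glo luminescence, normalized to DMSO and empty wells; activity summarized as Z-AUC.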

[1] = measured here: PEO1 parental Z-AUC
Potency means the concentration at half of the fitted maximal effect.

SMILES	Z-AUC	Z-AUC [1]	Z-AUC (measured here: PEO4 Z-AUC)	Potency
COc1cc2nccc(Oc3ccc(NC(=O)Nc4cc(C)on4)c(Cl)c3)c2cc1OC	-0.11 (inactive)	0.0474	0.0316	
CCCC1OC2C[C@@H]3[C@H]4CCC5=CC(=O)C=C[C@]5(C)[C@H]4C(O)C[C@]3(C)[C@]2(C(=O)CO)O1 (some centres undefined)	-0.0333 (inactive)	0.534	-0.396	
Cc1ccc2c(c1)C(=O)[C@]1(O)CCN(c3ccccc3)C1=N2	1.54 (inactive)	1.18	1.07	
CCCCC(C)(C)[C@H](O)C=C[C@H]1[C@H](O)CC(=O)[C@H]1CC=CCCCC(=O)O	0.66 (inactive)	0.266	0.726	
CCc1cccc(CC)c1NC(=O)N1Cc2[nH]nc(NC(=O)c3ccc(N4CCN(C)CC4)cc3)c2C1	-0.0238 (inactive)	0.421	-0.125	
CCC(=O)NCC[C@@H]1CCc2ccc3c(c21)CCO3	-0.993 (inactive)	1.01	0.501	
O=C1NC(=O)C(c2cnc3ccccn23)=C1c1cn2c3c(cccc13)CN(C(=O)N1CCOCC1)CC2	-1.3 (inactive)	-1.91	-0.9	
COC1CCC(C(=O)c2ccc3nc4c(cc3c2)CCCO4)CC1 (centres undefined)	-0.16 (inactive)	-0.298	0.0226	
Cc1ccc(NC(=O)c2cccc(N(C)C)c2)cc1NC(=O)c1ccc(O)cc1	1.75 (inactive)	1.05	0.905	
O=C1C(c2c(O)[nH]c3ccccc23)=Nc2ccccc21	0.207 (inactive)	0.824	0.396	
CN1CC(=O)NC1=NC(=O)Nc1cccc(Cl)c1	0.638 (inactive)	0.15	0.317	
CN(C)c1ccc(-c2nc3ncc(Cl)c(N4CCN(CC(=O)Nc5nccs5)CC4)c3[nH]2)cc1	-1.63 (inactive)	-1.25	-1.61	
CCn1c(-c2nonc2N)nc2cncc(CNC3CCNCC3)c21	-0.284 (inactive)	0.212	0.661	
COc1cc(F)c(C(C)C)cc1-c1ccc(C(F)(F)F)cc1CN1C(=O)O[C@H](c2cc(C(F)(F)F)cc(C(F)(F)F)c2)[C@@H]1C	0.469 (inactive)	0.239	0.327	
O=S(=O)(O)c1ccc2cc(N=Nc3cc(S(=O)(=O)O)c4cccnc4c3O)ccc2c1	0.327 (inactive)	-0.476	0.158	
O=C1CCCC(=O)C1C(=O)c1ccc(C(F)(F)F)cc1[N+](=O)[O-]	0.835 (inactive)	1.44	0.656	
CN(C)CC[C@H](CSc1ccccc1)Nc1ccc(S(=O)(=O)NC(=O)c2ccc(N3CCN(Cc4ccccc4-c4ccc(Cl)cc4)CC3)cc2)cc1[N+](=O)[O-]	-0.74 (inactive)	0.0363	-1.54	
C[C@H]1COC2=C1C(=O)C(=O)c1c2ccc2c1CCCC2(C)C	1.69 (inactive)	1.64	1.41	
CO[C@@H]1C(N(C)C(=O)c2ccccc2)C[C@H]2O[C@]1(C)n1c3ccccc3c3c4c(c5c6ccccc6n2c5c31)C(=O)NC4=O (some centres undefined)	0.0475 (inactive)	0.0888	-0.413	
CN(C)CCOc1cc(-c2cn[nH]c2)ccc1NC(=O)C1COc2ccccc2O1 (centres undefined)	1.15 (inactive)	0.743	1.03	
CN1CCN(c2ncc(-c3cc(Cl)cc(Cl)c3Cl)c(N)n2)CC1	-0.667 (inactive)	-0.953	-0.943	
O=C(CO)N1CCC(c2[nH]nc(-c3ccc(Cl)cc3)c2-c2ccncn2)CC1	-0.00709 (inactive)	0.349	0.147	
O=C(O)CCNc1cc(N2CCc3ccccc3CC2)nc(-c2ccccn2)n1	0.743 (inactive)	0.477	0.175	
CN[C@@H](C)[C@H]1[C@H](O)C[C@@]2(C)[C@@H]3CC[C@H]4C(C)(C)[C@@H](NC)CC[C@@]45C[C@@]35CC[C@]12C	0.117 (inactive)	0.364	0.673	
COc1ccc(-c2ccc3ncc4c(c3c2)n(-c2ccc(N3CCNCC3)c(C(F)(F)F)c2)c(=O)n4C)cn1		-2.24	-2.26	123 nM (active)
Cc1ccc(NC(=O)c2ccc(CN3CCN(C)CC3)cc2)cc1Nc1nc(-c2cccnc2)cs1	-0.78 (inactive)	-0.735	-0.741	
COc1cc([C@@H]2c3cc4c(cc3[C@@H](O[C@@H]3O[C@@H]5CO[C@@H](C)O[C@@H]5[C@H](O)[C@@H]3O)[C@H]3COC(=O)[C@H]23)OCO4)cc(OC)c1O	-0.699 (inactive)	-1.32	-0.275	
Cc1cnc(-c2cc(N3CCN(C(=O)CCS(C)(=O)=O)CC3)ncc2Cl)c(C)c1	0.449 (inactive)	1.67	1.63	
